Assay outcomes: PubChem BioAssay, National Center for Advancing Translational Sciences (NCATS)
Sampled rows, rich in hits. Any-hit rate of the full collection: about 7.5%.
FLuc modulator: qHTS profiling assay for firefly luciferase inhibitor/activator using purifed enzyme and Km concentrations of substrates (counterscreen for miR-21 project); Luciferin 4-monooxygenase (Photinus pyralis), P08659; Potency, µM (top dose mostly 57.5 µM), most hits filed as inhibitors; purified FLuc, Km substrates, luminescence inhibition; actives 6.9% (n = 360,000); AID 588342, 2011; also: nearly all actives have a fitted effect of over 55% in size
Target sequence (P08659 whole entry, looked up): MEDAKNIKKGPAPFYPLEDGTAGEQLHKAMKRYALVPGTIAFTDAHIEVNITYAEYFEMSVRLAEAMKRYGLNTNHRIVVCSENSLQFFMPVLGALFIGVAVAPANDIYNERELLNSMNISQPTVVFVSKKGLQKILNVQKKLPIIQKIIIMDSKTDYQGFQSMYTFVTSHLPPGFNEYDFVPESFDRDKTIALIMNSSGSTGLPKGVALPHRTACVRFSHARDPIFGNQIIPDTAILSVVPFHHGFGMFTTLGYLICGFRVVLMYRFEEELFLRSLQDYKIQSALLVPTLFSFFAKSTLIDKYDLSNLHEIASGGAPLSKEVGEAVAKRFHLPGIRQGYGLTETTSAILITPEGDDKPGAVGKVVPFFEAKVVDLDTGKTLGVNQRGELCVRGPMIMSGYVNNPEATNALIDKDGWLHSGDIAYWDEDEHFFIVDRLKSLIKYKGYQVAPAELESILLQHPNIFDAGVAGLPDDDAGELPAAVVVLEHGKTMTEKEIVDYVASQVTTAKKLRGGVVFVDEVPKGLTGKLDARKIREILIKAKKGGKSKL
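Purified P. pyralis luciferase, 10 nM final, with Km-level 10 uM D-luciferin and 10 uM ATP in 50 mM Tris acetate pH 7.5, 10 mM Mg acetate, 0.01% Tween-20, 0.05% BSA; 6-point qHTS titration about 60 µM downward; luminescence read.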
ELG1 genotoxic: qHTS screen for small molecules that induce genotoxicity in human embryonic kidney (HEK293T) cells expressing luciferase-tagged ELG1; AID 504466, 2011; Potency, µM (series often up to 46 µM), hits mostly activators; HEK293T ELG1-luciferase reporter, luminescence, 16 h; actives 1.3% (n = 330,000); also: nearly all actives have a fitted effect of over 60% in size
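After overnight (16 hr) compound treatment at 37 °C, ELG1-luciferase HEK293T cells were lysed with ONE-Glo; luminescence quantified 30 min later at room temperature.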
NPC1 promoter act: qHTS Assay for NPC1 Promoter Activators; Huh7 NPC1 promoter luciferase reporter, 24 h; Potency, µM (top dose mostly 9.22 µM), hits mostly activators; actives 2.4% (n = 320,000); also: nearly all actives have a fitted effect of over 60% in size
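Huh7 cells stably carrying NPC1 promoter–luciferase, plated in Opti-MEM with 10% FBS for 2 h, were exposed to compound in DMSO for 24 h at 37 °C; luciferase reagent was added for 10 min and luminescence read.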
SMN2 splice up: qHTS Assay for Enhancers of SMN2 Splice Variant Expression; Potency, µM (series often up to 46.1 µM), hits mostly activators; HEK293 SMN2-luciferase splicing reporter, luminescence, 30-36 h; actives 2.8% (n = 210,000); AID 1458, 2008; also: nearly all actives have a fitted effect of over 55% in size
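HEK293 cells carry an SMN2 minigene-luciferase reporter in which exon 7 inclusion puts luciferase in frame. Cells were seeded at 2000 cells/well, attached for 10-12 hours, then exposed to compounds for 30-36 hours at 37C before ONE-Glo luminescence.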
Rab9 prom act: qHTS Assay for Rab9 Promoter Activators | actives 2.8% (n = 320,000) | Potency, µM (doses to about 9.22 µM), hits mostly activators | Huh7 Rab9 promoter-luciferase reporter, luminescence, 24 h; also: nearly all actives have a fitted effect of over 60% in size
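Steps: seed 1500 Huh7 Rab9-luc cells per well, rest 2 h at 37 °C; add compound in DMSO; incubate 24 h; add luciferase reagent, 10 min ambient; read luminescence.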
Hits are given with their value; n = inactive; u = inconclusive; x = no result given; [ ] = another dose, or the depositor's remark. Calls follow the shape of the dose curve; as a rule, active = well fitted curve in the direction sought with a large enough effect; inconclusive = small, poorly fitted or top-dose-only effect, or another doubt; inactive = no such curve, though single readings can be large; an effect the other way counts as inactive or inconclusive.

SMILES | FLuc modulator | ELG1 genotoxic | NPC1 promoter act | SMN2 splice up | Rab9 prom act
Nc1cccc(C#Cc2ccc3c(=O)c4ccccc4oc3c2)c1 | u | u | n | x | 0.56µM
COC(=O)C(C)Oc1ccc2cc(-c3ccccc3)c(=O)oc2c1 (configuration not stated) | 24µM | n | n | x | n
COc1cc(/C=N/n2cnnc2)ccc1OCc1ccc(C)cc1 | u | 23µM | n | n | n
O=C1OCCC1Sc1nnc(-c2ccc(O)cc2)o1 (configuration not stated) | u | n | n | n | n
O=C(Nc1sc2c(c1C(=O)c1ccccc1)CCCC2)c1cccnc1 | n | n | n | n | n
CCCOc1ccc(-c2nc(-c3ccc(N)cc3)cs2)cc1 | 7.6µM | n | n | x | u
CCN(CC)S(=O)(=O)c1cccc(C(=O)N/N=C/c2cc(OC)c(O)c(OC)c2)c1 | n | n | n | n | n
COc1ccc(C2CC(c3cccs3)=NN2C(=O)CSc2nc3c(cnn3-c3ccccc3)c(=O)[nH]2)cc1 (configuration not stated) | u | n | n | n | n
O=C(CSc1nnc(NC(=O)c2ccccc2F)s1)NCc1ccco1 | 8.5µM | 16µM | 3.5µM | x | 4µM
CCOc1ccc(C2=NNC(c3cccs3)=Nc3ccc(OC)cc32)cc1 | 21µM | n | n | n | n
O=C(Nc1cccc(-c2nc3ccccc3s2)c1)c1cc(-n2cnnc2)ccc1Cl | 6.7µM | n | n | x | n
O=C(/C=C/c1ccc2c(c1)OCO2)c1ccc(F)cc1 | 4.3µM | n | n | n | n
COc1ccccc1-c1cc(C(=O)N2CCCCC2C)no1 (configuration not stated) | u | x | x | n | x
CC(=O)NCc1ccc2[nH]c(C)cc2c1 | n | n | n | n | n
NC(=O)CS(=O)(=O)c1nc2ccccc2n1Cc1ccccc1F | n | n | n | n | n
Cc1sc2ncn(CC(=O)NCc3ccco3)c(=O)c2c1-c1ccccc1 | n | n | n | n | n
O=S(=O)(Nc1ccccc1N1CCCCC1)c1ccccc1 | n | n | n | x | n
CC(=O)N1CCc2cc(S(=O)(=O)NCCC(=O)Nc3cc(C)cc(C)c3)ccc21 | n | n | n | n | n
CCOC(=O)c1cnc2cc3c(cn2c1=O)CCCC3 | 24µM | n | u | n | 3.2µM
COc1ccc(/C=N\Nc2ncc(F)c(N3CCOCC3)n2)cc1OC | 11µM | n | n | x | n
O=C(Nc1ccccc1)C(=O)Nc1ccc2c(c1)N(C(=O)C1CC1)CCC2 | 3.4µM | 1.6µM | 1.1µM | x | 1.1µM
CC(C)(C)C(=O)Nc1nnc(CCc2ccccc2)s1 | 12µM | u | 4µM | x | 5.6µM
COc1cccc(CNC(=O)c2ccc(NC(=O)N3CCCCc4ccccc43)cc2)c1 | n | x | x | x | x
CN(C)C(=O)COc1ncnc2scc(-c3ccc(F)cc3)c12 | n | n | n | n | n
O=C(Nc1ccc(OCC(=O)N2CCOCC2)cc1)Nc1cccc(Cl)c1 | 12µM | n | n | x | n
SMILES | FLuc modulator | ELG1 genotoxic | NPC1 promoter act | SMN2 splice up | Rab9 prom act
COC(=O)Cc1csc(Nc2ccccc2Cl)n1 | 19µM | u | u | u | 3.5µM
Cc1ccc(C)c(-c2cc(C(=O)NNC(=S)NCC(C)C)c3ccccc3n2)c1 | u | n | n | x | n
CC(=O)Nc1cccc(-c2csc(NCc3ccccc3)n2)c1 | 21µM | n | n | x | n
O=C(Nc1cccc(-c2cn3ccccc3n2)c1)c1cnccn1 | 12µM | n | n | u | n
Cn1cccc1-c1nc2ccc(NC(=O)c3ccccc3)cc2[nH]1 | 15µM | u | n | n | n
CC(C)COc1ccc(C(=O)Nc2ccc([N+](=O)[O-])cc2)cc1 | n | n | n | n | n
N#Cc1c(-c2ccccc2)nc(SCC(=O)Nc2ccccc2)[nH]c1=O | n | n | n | n | n
Cc1ccc(-n2c(C)cc(C(=O)CSc3nnnn3C)c2C)cc1 | 2.69µM | n | 0.708µM | u | 0.708µM
CCCn1c2ccccc2c2cnn(CC(=O)N(C)c3ccc(F)cc3)c(=O)c21 | n | x | x | x | x
COc1cc(/C=C2\C(=O)ON=C2c2ccccc2)cc(Cl)c1O | 19µM | n | n | n | n
CCOc1ccc(S(=O)(=O)N2CCCC(C(=O)NCc3ccccn3)C2)cc1 (configuration not stated) | n | n | n | x | n
O=C(/C=C/c1cccnc1)c1ccccc1O | 16.9µM | n | n | x | n
O=C(O)c1ccc(N/N=C/c2ccc(-c3ccc(Br)cc3)o2)cc1 | 2.39µM | u | n | x | n
COc1cc(C(=O)Nc2ccc3nc(N4CCN(C)CC4)cc(C)c3c2)cc(OC)c1OC | 23.9µM | n | n | x | n
CCOc1ccccc1OCC(=O)Nc1ccc2[nH]c(=O)[nH]c2c1 | n | n | n | x | n
Cn1cnnc1SCc1ccc(C(=O)N=Nc2c(O)n(Cc3ccc(Cl)cc3)c3ccccc23)cc1 | u | n | n | n | n
Nn1c(COc2ccccc2)nc2ccccc2c1=O | u | n | u | n | n
Cc1cc2oc(=O)c(CC(=O)NCCCO)c(C)c2c2occ(C(C)(C)C)c12 | 11µM | n | n | x | n
CCc1ccc(NC(=O)c2ccnc(C(C)(C)C)c2)cc1 | n | n | n | n | n
Cc1ccc(C)n1-n1c(C)nc2sc(-c3ccccc3)cc2c1=O | 17µM | u | u | n | u
CCOC(=O)c1cc(-c2ccc(C)cc2)nn1Cc1ccccc1 | 7.6µM | x | x | u | x
O=C(Nc1cccc(F)c1)c1ccc(-c2ccccc2)s1 | 2.13µM | x | x | n | x
O=C(O)c1ccc(N/N=C/c2ccc(-c3ccccc3)cc2)cc1 | 0.48µM | u | u | 4µM | 0.32µM
O=C(Nc1ccn(C2CC(OC(=O)c3ccccc3)C(CO)O2)c(=O)n1)c1ccccc1 (configuration not stated) | n | n | n | n | n
Cc1ccc(CNC(=O)C2(S(=O)(=O)c3ccccc3)CC=CC2)cc1 | 15.1µM | u | 3.98µM | x | 3.98µM
SMILES | FLuc modulator | ELG1 genotoxic | NPC1 promoter act | SMN2 splice up | Rab9 prom act
Cc1ccc(C=Nc2ccccc2C(N)=O)cc1 | u | u | n | n | n
COc1ccc(OCc2cc(C(=O)O)c(C)o2)cc1 | 2.1µM | n | u | x | u
O=C(CCNC(=O)c1ccccc1)NCc1ccccc1F | 2.7µM | n | n | x | n
COc1ccc(C(c2c(O)cc(C)oc2=O)c2c(O)cc(C)oc2=O)cc1 | n | n | n | n | n
COc1ccc(C(=O)N2CCC3(CC2)CN(c2ccncc2)C3)cc1 | x | x | x | n | x
O=C(CSc1nnc(NCc2ccccc2)s1)NC1CCS(=O)(=O)C1 (configuration not stated) | 17µM | n | n | x | n
CCc1ccc2oc(-c3ccc(C)c(NC(=O)c4ccc(C#N)cc4F)c3)nc2c1 | 16.9µM | x | x | n | x
O=C(CSc1ccccc1)Nc1ccc2c(c1)OCCO2 | 2.4µM | 1.6µM | 0.89µM | x | 0.63µM
